Rows were chosen to be rich in hits. Some 8% of all compounds tested hit in one or more screens of this group.
Cav32 inh – Cav3.2 calcium influx blockers – cell-based, Fluo-4 calcium fluorescence, FDSS, MLSMR library, primary screen; Voltage-dependent T-type calcium channel subunit alpha-1H (Homo sapiens), O95180; Cav3.2-expressing cells; active compounds read low; B-score at 10 µM; hit rate 4% among 100,000; AID 449739, 2010;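 active means single-dose well whose peak fluorescence ratio is a statistical outlier from its plate by either plate-standardised score or position-corrected B-score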
Target sequence (O95180 whole entry, looked up): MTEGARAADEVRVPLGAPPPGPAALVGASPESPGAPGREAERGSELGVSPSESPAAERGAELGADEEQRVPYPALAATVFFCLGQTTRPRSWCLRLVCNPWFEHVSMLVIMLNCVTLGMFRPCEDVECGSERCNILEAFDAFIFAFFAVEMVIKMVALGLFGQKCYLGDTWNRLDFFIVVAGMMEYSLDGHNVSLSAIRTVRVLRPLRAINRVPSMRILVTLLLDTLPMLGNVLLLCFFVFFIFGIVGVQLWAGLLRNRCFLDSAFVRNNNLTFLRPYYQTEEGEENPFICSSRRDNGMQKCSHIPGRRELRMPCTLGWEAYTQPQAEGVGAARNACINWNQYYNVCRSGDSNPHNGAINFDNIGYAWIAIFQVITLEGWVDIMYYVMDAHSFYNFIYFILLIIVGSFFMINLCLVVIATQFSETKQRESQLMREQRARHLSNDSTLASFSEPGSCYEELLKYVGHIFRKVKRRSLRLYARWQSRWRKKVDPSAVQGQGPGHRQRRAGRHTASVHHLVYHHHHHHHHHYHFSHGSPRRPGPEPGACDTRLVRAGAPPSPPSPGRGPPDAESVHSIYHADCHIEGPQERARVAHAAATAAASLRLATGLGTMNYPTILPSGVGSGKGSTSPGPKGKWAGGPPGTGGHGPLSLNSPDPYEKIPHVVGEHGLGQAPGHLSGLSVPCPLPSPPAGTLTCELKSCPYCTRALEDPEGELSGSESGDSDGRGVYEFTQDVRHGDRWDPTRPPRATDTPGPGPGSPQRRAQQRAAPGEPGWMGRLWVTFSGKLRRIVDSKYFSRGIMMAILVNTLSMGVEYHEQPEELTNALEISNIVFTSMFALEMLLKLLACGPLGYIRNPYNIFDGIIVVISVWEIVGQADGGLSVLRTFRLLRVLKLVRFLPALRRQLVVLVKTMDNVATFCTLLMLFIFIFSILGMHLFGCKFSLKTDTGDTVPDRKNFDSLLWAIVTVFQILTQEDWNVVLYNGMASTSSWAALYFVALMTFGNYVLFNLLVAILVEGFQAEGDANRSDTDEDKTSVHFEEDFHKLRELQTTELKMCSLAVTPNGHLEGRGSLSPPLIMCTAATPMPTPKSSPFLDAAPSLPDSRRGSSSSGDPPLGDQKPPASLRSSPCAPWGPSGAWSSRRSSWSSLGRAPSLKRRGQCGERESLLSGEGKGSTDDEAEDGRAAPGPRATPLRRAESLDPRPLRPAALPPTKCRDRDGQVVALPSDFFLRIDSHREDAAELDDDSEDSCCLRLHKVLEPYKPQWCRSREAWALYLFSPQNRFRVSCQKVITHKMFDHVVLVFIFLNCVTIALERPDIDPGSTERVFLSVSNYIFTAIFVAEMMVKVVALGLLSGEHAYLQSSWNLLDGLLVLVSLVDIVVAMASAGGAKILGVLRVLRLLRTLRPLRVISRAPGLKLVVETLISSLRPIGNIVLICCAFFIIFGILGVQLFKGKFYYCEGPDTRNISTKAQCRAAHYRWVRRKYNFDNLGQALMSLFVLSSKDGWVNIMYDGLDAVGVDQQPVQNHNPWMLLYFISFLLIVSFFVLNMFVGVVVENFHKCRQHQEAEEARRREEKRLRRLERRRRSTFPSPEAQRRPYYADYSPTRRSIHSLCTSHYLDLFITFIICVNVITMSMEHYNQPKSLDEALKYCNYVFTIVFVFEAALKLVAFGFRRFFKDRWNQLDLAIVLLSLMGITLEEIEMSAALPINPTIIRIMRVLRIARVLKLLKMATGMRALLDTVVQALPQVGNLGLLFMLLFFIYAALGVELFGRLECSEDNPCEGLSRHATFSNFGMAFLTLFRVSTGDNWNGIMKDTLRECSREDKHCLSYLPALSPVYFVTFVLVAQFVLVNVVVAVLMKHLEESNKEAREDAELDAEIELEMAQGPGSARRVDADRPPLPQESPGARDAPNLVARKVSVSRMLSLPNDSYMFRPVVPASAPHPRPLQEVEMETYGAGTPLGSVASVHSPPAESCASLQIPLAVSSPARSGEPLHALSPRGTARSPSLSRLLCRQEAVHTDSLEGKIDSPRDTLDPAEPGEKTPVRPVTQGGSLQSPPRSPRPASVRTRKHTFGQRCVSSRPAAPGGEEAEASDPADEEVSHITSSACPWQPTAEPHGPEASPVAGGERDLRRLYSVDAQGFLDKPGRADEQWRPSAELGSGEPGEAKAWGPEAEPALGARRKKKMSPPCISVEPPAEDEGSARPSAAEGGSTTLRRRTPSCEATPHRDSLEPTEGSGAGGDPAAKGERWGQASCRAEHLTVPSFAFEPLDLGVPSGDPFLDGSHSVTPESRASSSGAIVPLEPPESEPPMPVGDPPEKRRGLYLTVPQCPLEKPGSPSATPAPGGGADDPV
PostGolgi yeast – phenotypic screen on post-Golgi transport, primary screen; AID 739, 2007; hit rate 0.9% among 98,000; inhibition, % at 10 µM; post-Golgi transport phenotypic cell assay;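 further: yeast cells grown in 1536-well plates; yeast grown about 18 h at 30C before absorbance read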
PTK2B oligo ant – antagonists of Pyk2 self-association, primary screen, Q293 cells, FERM NanoBiT luminescence, HTS | Protein-tyrosine kinase 2-beta (Homo sapiens), Q14289 | active compounds read low | z-score (the deposit names both 25 µM and 10 µM) | hit rate 0.83% among 99,000 | AID 1347419, 2020;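 active means Z-score of -3 or lower, scaled per plate to the spread of control and sample wells; inactive means z-score above -3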;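 further: negative z-score means lost luminescence so less FERM oligomerization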
PostGolgi ctrl – growth inhibition of yeast control strain, primary screen, counter-screen for post-Golgi transport modulator project. efflux-deficient yeast background strain, growth absorbance A615, 16 h. inhibition, % at 10 µM. hit rate 5% among 98,000
Each line names hits and unclear results; the compound was inactive in the other large screens. Unless noted, no stated cut-off is given here; in the data, active means inhibition above about 30%; inactive means the rest.

CCOC(=O)C(C)Sc1nc2c(c(=O)[nH]c(=O)n2C)n1Cc1ccc(Cl)cc1 (configuration not stated)	PostGolgi ctrl 31.8 (no result: PTK2B oligo ant)
CCOc1ccc(CCNC(=O)CCCN2C(=O)c3ccccc3C2=O)cc1OCC	none
CCOc1cc(-c2c(C#N)c(N)nc3c2CCCC3)ccc1O	none
Cc1ccc(OCC(=O)N2CCN(C(=O)Cc3ccccc3)CC2)cc1	PostGolgi ctrl 31
CCCNC(=O)c1ccccc1NC(=O)c1ccccc1N(C)S(=O)(=O)c1ccc(C)cc1	Cav32 inh -4.7 (no result: PostGolgi yeast, PostGolgi ctrl)
COC(=O)C(CC(=O)c1ccc(Br)cc1)n1ccnc1 (configuration not stated)	none (no result: PTK2B oligo ant)
CC(C)c1ccc(NC(=O)N(CCc2nc3ccccc3[nH]2)C2CCCC2)cc1	Cav32 inh -6.57
Cc1cc(C)nc(NS(=O)(=O)c2ccc(NC(=O)c3ccc4c(c3)OCO4)cc2)n1	none
CCOC(=O)c1[nH]c2ccc(OC)cc2c1N=CN(C)C	none
C=CCNc1nc(-c2cccc(OC)c2O)nc2ccccc12	none (no result: Cav32 inh)
O=C(CN1C(=O)C2C3C=CC(C3)C2C1=O)NCc1ccccc1 (configuration not stated)	none
O=C(C(NS(=O)(=O)c1cccs1)c1ccccc1)N1CCN(c2ccccc2F)CC1 (configuration not stated)	none
O=C(O)C[C@@H](O)C(=O)O	none (no result: PostGolgi yeast, PTK2B oligo ant, PostGolgi ctrl)
Cc1ccc(-n2c(SCC(=O)Nc3ccc4c(c3)OCO4)nnc2-c2cccs2)cc1	none
COc1ccc(NC(=O)Nc2cccc(C)n2)cc1	Cav32 inh -4.2 (no result: PTK2B oligo ant)
COc1ccc(OC)c(NC(=O)Cc2coc3cc(C)cc(C)c23)c1	none
CCN(CC(O)Cn1c2ccccc2c2ccccc21)S(=O)(=O)c1ccc(C)cc1 (configuration not stated)	PostGolgi ctrl 54.8
COC(=O)c1ccc(C)c(NS(=O)(=O)c2ccc(C)c([N+](=O)[O-])c2)c1	Cav32 inh -5.5
CCOC(=O)C1CCCN(c2cc(C)nc3cc(-c4ccc(F)cc4)nn23)C1 (configuration not stated)	PostGolgi ctrl 42
CC(C)CCn1c(=O)c2ccccc2c2ccccc2c1=O	none
O/N=C\c1cccn1-c1ccc(Br)cc1	none
CCC(=O)NS(=O)(=O)c1ccc(-c2c(-c3ccccc3)noc2C)cc1	none (no result: PostGolgi yeast, PTK2B oligo ant, PostGolgi ctrl)
COC(=O)[C@H](C)NC(=O)NC(C)CCc1ccccc1 (some centres not stated)	PostGolgi ctrl 36
CSc1nc2ccc(S(=O)(=O)N(C)C)cc2s1	none
CCC(c1nnnn1CCOC)N1CCN(c2cccc(C(F)(F)F)c2)CC1 (configuration not stated)	none
Nc1ccc(-c2nc3c(Cl)c(N)ccc3[nH]2)cc1	PostGolgi ctrl 33
COc1ccc(C(c2c[nH]c3ccccc23)c2c[nH]c3ccccc23)cc1O	PostGolgi ctrl 54 (no result: PTK2B oligo ant)
Cc1ccc(NC(=O)/C(=C\C=C\c2ccccc2)NC(=O)c2ccccc2)cc1	Cav32 inh -5.3
Cc1ccc2nc(SCC(=O)Nc3ccc4c(c3)OCCO4)[nH]c2c1	none
O=C(c1ccco1)N(Cc1ccc([N+](=O)[O-])cc1)c1ccc(Cl)cc1	Cav32 inh -6.9, PostGolgi ctrl 40
Cc1cc(/C=C(/C#N)c2cccc(Cl)c2)c(C)n1C	PostGolgi ctrl 43 (no result: Cav32 inh, PTK2B oligo ant)
COc1cccc(NC(=O)CSc2nnc(Cc3cccs3)n2-c2ccc(C)cc2)c1	PTK2B oligo ant -3.2
O=C(NCc1ccc(F)cc1)C(=O)NCC1OCCN1C(=O)c1ccc(Cl)cc1 (configuration not stated)	none (no result: PostGolgi yeast, PTK2B oligo ant, PostGolgi ctrl)
Cc1csc(NC(=O)CSc2nc3ccccc3s2)n1	Cav32 inh -7.01
COc1cc(OC)nc(NC(=O)COC(=O)C2CCCCC2)n1	none
O=C(CN(CCc1ccccc1)C(=O)CNS(=O)(=O)c1ccc(F)cc1)NCC1CCCO1 (configuration not stated)	none
NC(=O)c1ccc(C2SCC(=O)N2Cc2ccccc2)cc1 (configuration not stated)	none
CCN1CCN(CCCNC(=O)c2cc3cc4ccc(OC)cc4nc3o2)CC1	PostGolgi ctrl 35
COc1ccc(-c2nc3ccccc3n2Cc2ccccc2)cc1	Cav32 inh -9.9, PostGolgi ctrl 55
Cc1oc2c(cc(NS(=O)(=O)c3ccc4c5c(cccc35)C(=O)N4)c3ccccc32)c1C(=O)OC(C)C	none (no result: Cav32 inh)
COc1ccc(C(=O)c2coc(-c3ccccc3C(=O)O)c2C(=O)O)cc1	none (no result: Cav32 inh, PostGolgi yeast, PostGolgi ctrl)
CC1Cc2ccccc2N1C(=O)CN1CCC(n2nnc3cc(C(F)(F)F)ccc32)CC1 (configuration not stated)	Cav32 inh -9.5
Cc1cc(NCCCn2ccnc2)n2ncc(-c3ccc(Cl)cc3)c2n1	PostGolgi ctrl 47
CCN(CC)C(=O)C1CC(=O)N(c2ccc(F)c(Cl)c2)C1 (configuration not stated)	none
OC1CC(c2ccco2)NC2(CCCCC2)C1 (configuration not stated)	none
O=c1c([N+](=O)[O-])cc(C(F)(F)F)cn1Cc1c(Cl)cccc1Cl	none (no result: Cav32 inh)
N#Cc1cc2c(nc1SCc1ccc(Cl)cc1)CCCC2	none (no result: PostGolgi yeast, PostGolgi ctrl)
Cc1cc(C)c(S(=O)(=O)Nc2ccc3c4c(cccc24)CC3)c(C)c1	PostGolgi ctrl 61.1
COC(=O)CCC(=O)Nc1cccc(C(=O)Nc2cccc(Cl)c2)c1	none
CCOC(=O)c1ccc(CNC(=O)c2n[nH]c(=O)c3ccccc23)o1	none
O=C1N(CC(=O)N2CCc3ccccc32)CCN1Cc1ccccc1Cl	Cav32 inh -3.5
CCOC(=O)C1CCCN(c2cc(C)nc3cc(-c4ccc(Cl)cc4)nn23)C1 (configuration not stated)	none (no result: PostGolgi yeast, PostGolgi ctrl)
Cn1c(=O)oc2cc(S(=O)(=O)NC(Cc3ccccc3)C(=O)N3CCCCC3)ccc21 (configuration not stated)	none (no result: PTK2B oligo ant)
CCCNC(=S)N1CCC(NC(=O)C2CCCCC2)CC1	none
CC(=O)Oc1ccc(C(=O)Nc2nnc(C)s2)cc1	PostGolgi yeast 30.4
COc1ccccc1-c1nnc2sc(-c3cc4ccccc4o3)nn12	PostGolgi ctrl 40.5 (no result: Cav32 inh)
CCOc1cc(-c2cc(-c3ccc(N)cc3)nc(N)c2C#N)ccc1O	PTK2B oligo ant -3.8
O=C(Nc1ccccc1)c1ccc(F)c(S(=O)(=O)N2CCOCC2)c1	none (no result: Cav32 inh)
COc1ccc(N2C(=O)CC(Sc3nc(C)c4c(n3)CCCC4)C2=O)cc1 (configuration not stated)	none
CCCOc1ccc(C2C(C(=O)OC)=C(C)N=C3SCCC(=O)N32)cc1OCC (configuration not stated)	none
CCN(CCCNC(=O)CC1Oc2ccc(C)cc2NC1=O)Cc1ccccc1 (configuration not stated)	none (no result: PTK2B oligo ant)
CC(C)COc1ccc(CNC(=S)NCc2ccccc2)cc1	Cav32 inh -5.6
CN(C)c1nc(SCc2ccc(Cl)cc2)nc2c1CCCC2	PostGolgi ctrl 36.9
N#Cc1c(NC(=O)CN2CCOCC2)oc(-c2ccccc2)c1-c1ccccc1	none
CN1CCN(CCC(=O)Nc2cccc(F)c2)CC1	Cav32 inh -5
O=C(NCc1ccccc1)c1ccc(-c2ccc(F)cc2)o1	PostGolgi ctrl 31.2
Cc1ccc(-n2c(C)cc(/C=N/NC(=O)c3ccncc3)c2C)c(C)c1	none

Assay outcomes as filed in PubChem BioAssay.
